The values that follow come from PubChem BioAssay (NCATS).

The structures appear in SMILES notation. Inconclusive results are not listed. Activity calls are given as the source filed them. Unless noted, the call rests on the fitted dose curve; in most records, active means well fitted curve in the direction sought with a large enough effect; inconclusive means small, poorly fitted or top-dose-only effect, or another doubt; inactive means no such curve, though single readings can be large; an effect the other way counts as inactive or inconclusive.

Assay [1] in a line: qHTS for Inhibitors of the vitamin D receptor (VDR): Hit Validation using a Texas Red Assay (AID 602201). Further: potency means the concentration at half of the fitted maximal effect. In short, it runs like this:
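Fluorescence polarization with 1.5 uM VDR-LBD, LG19078 and 7 nM Texas Red (final). After 2 hours at ambient temperature, read at Ex 595 nm/Em 615 nm.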
Background: In qHTS, concentration-response curves come from the screen itself.

For assay [2], the target named is 3',5'-cyclic-AMP phosphodiesterase 4B (Homo sapiens) (UniProt Q07343). Put plainly: qHTS Assay for Inhibitors of PDE-IV (AID 607; active means well fitted activation curve with a large enough effect in the main read-out, with a control signal flat, not every such curve was filed as active). In short, it runs like this:
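ACTOne HEK293 cells carry a modified cAMP-gated CNG channel and express endogenous PDE4; plated 1000 cells/well, compounds up to 22.9 uM final. Membrane-potential dye fluorescence (ex 535/em 590) was read; parental cells received 10 uM forskolin + 100 uM RO 20-1724.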

For assay [3], the target named is Tumor susceptibility gene 101 protein (Homo sapiens) (UniProt Q99816). Briefly: qHTS Assay for Iinhibitors of HIV-1 Budding by Blocking the Interaction of PTAP/TSG101: Hit Validation (AID 651600). Further: potency means the concentration at half of the fitted maximal effect; nearly all actives have a fitted effect of over 70% in size. Put shortly: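 Fluorescence polarization binding assay: Tsg101 binding domain (10 uM) mixed with compounds and FITC-labeled PTAP peptide (50 nM) in HEPES pH 7.5, 0.15 M NaCl, 0.01% Tween 20, EDTA, TCEP; 20 min at r.t.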
Chain of Tumor susceptibility gene 101 protein (Homo sapiens) (Q99816 whole entry, looked up, the tested form may be a part): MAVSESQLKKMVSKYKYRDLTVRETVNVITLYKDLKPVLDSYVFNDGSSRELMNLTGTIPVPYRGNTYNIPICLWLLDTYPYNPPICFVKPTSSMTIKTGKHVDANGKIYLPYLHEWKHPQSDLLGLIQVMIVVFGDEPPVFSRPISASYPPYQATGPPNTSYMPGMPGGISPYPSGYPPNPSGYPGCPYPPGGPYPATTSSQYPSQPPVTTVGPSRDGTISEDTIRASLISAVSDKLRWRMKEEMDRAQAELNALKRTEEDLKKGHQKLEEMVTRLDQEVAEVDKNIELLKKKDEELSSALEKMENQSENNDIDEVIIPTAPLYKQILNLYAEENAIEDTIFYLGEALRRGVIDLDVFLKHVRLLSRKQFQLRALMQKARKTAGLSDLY

Chain of 3',5'-cyclic-AMP phosphodiesterase 4B (Homo sapiens) (Q07343 whole entry, looked up): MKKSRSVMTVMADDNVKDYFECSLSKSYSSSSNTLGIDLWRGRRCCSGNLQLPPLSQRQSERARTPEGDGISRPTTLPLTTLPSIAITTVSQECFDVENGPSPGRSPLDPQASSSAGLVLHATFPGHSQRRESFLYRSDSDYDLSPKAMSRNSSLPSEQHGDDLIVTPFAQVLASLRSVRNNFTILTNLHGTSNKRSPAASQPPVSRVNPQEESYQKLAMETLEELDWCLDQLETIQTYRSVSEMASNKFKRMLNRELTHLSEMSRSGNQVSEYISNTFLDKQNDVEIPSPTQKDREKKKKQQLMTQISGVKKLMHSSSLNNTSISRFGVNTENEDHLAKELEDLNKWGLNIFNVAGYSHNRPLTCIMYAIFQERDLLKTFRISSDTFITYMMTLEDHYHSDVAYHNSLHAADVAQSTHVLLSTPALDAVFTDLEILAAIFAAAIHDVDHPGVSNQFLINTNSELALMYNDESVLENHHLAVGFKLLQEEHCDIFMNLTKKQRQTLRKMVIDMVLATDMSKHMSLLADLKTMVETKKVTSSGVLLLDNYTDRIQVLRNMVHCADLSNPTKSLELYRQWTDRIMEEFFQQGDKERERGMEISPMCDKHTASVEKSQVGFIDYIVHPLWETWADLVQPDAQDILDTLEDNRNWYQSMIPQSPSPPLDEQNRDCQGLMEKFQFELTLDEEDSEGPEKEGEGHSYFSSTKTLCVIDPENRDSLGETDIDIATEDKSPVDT

In the case of `CC(NC(=O)c1sc2cc([N+](=O)[O-])ccc2c1Cl)C(C)(C)C` (stereo not drawn), the Potency in assay [1] was 3.55 µM (active). The same measure, in the same setting: with `Cc1c(Cc2ccc3c(c2)OCO3)sc(NC(=O)c2cccc3ccccc23)c1C(N)=O` the figure was 28.2 µM (active). Consider `O=[N+]([O-])c1ccccc1-c1ccc(C(=S)N2CCCC2)o1`, for which the Potency entry in assay [1] is “inactive”. On the same count and under the same terms, to `COc1cccc(/C=C/c2[nH]c(=O)[nH]c(=O)c2[N+](=O)[O-])c1O` belongs “inactive”; to `CCC(=O)Nc1cccc(C(=O)/C=C/c2cc(Br)ccc2OC)c1`, 28.2 µM (active); to `CCOc1cc(/C=C2/C(=O)ON=C2C)cc(Br)c1O`, “inactive”. The same measure, in the same setting: to `O=C1C(C2=C(O)c3ccccc3C2=O)=Nc2ccccc21` belongs “inactive”; to `Cc1nnc(NC(=O)c2nc(S(=O)(=O)Cc3ccccc3)ncc2Cl)s1`, 22.4 µM (active). The same measure, in the same setting: to `CS(=O)(=O)c1ccc(S(=O)CC(=O)Oc2ccc(Cl)cc2)c([N+](=O)[O-])c1` (stereo not drawn) belongs 2.51 µM (active).

As for `O=C(Nc1ccc(F)cc1)c1nc(S(=O)(=O)Cc2ccccc2)ncc1Cl`, in assay [1], the Potency was 5.62 µM (active).

For `C#CCOc1ccc(/C=C2/C(=O)ON=C2C)cc1Br`, the Potency entry in assay [1] is “inactive”. Same read-out and setting: with `COc1ccc(Cl)cc1NC(=O)CCS(=O)(=O)c1nc(-c2cccs2)cc(C(F)(F)F)n1` the figure was 11.2 µM (active); with `NC(=O)COc1ccc(C(=O)/C=C2/C(=O)Nc3ccccc32)cc1`, “inactive”. On the same count and under the same terms, with `N#Cc1ccc(/C=C/C(=O)c2cccnc2)cc1` the entry was “inactive”. On the same count and under the same terms, to `COC(=O)c1ccccc1NC(=O)c1nc(S(=O)(=O)Cc2ccccc2)ncc1Cl` belongs 3.16 µM (active). Consider `O=C(Nc1ccccc1)c1nc(S(=O)(=O)Cc2ccccc2F)ncc1Cl`, for which the Potency in assay [1] is 2.82 µM (active). Turning to `CCS(=O)(=O)c1oc(-c2ccc(F)cc2)nc1S(=O)(=O)c1ccccc1`, in assay [1], the Potency is 7.08 µM (active).

Turning to `O=C(/C=C/c1ccccc1F)c1cccc([N+](=O)[O-])c1`, the Potency in assay [1] was 3.16 µM (active).

`c1ccc(CCc2nn3c(Cc4ccccc4)nnc3s2)cc1`: in assay [1], the Potency was 28.2 µM (active). For the compound `O=C(Nc1nc(-c2ccccn2)cs1)c1cc(Cl)ccc1[N+](=O)[O-]`, the Potency result in assay [1] is “inactive”.

Take `COCCN(CC(=O)NC1CCCCC1)C(=O)/C=C/C(=O)c1ccc(OC)cc1O`: the Potency entry in assay [1] was “inactive”. Same read-out and setting: with `COc1ccc(C(=O)c2coc3c2C(=O)C(=O)c2ccccc2-3)cc1` the figure was 5.62 µM (active); with `O=S1(=O)C=C(Sc2nnc(-c3ccccc3)o2)c2ccccc21`, 3.16 µM (active); with `COc1cc(/C=C2\C(=O)ON=C2c2ccc(Cl)cc2)ccc1O`, 3.55 µM (active).

With `CCN(CC)S(=O)(=O)c1ccc(O)c(NS(=O)(=O)c2ccccc2F)c1`, the Potency entry in assay [1] was “inactive”. Still for that read-out and setting: to `O=[S@]1Oc2ccccc2-c2ccccc21` belongs “inactive”; to `CCN(CC)c1ccc(NC(=O)c2ccccc2)cc1S(=O)(=O)Nc1ccccc1OC`, 10 µM (active). In the case of `COc1cccc(C(=O)C(C#N)=C(SC)SC)c1`, the Potency result in assay [1] is “inactive”. On the same count and under the same terms, with `CN1C(=O)/C(=N\OC(=O)c2ccccc2Cl)c2ccccc21` the figure was 31.6 µM (active); with `O=C(O)CCNc1ccc(NCCC(=O)O)c2c1C(=O)c1ccccc1C2=O`, 8.91 µM (active); with `O=C(CCS(=O)(=O)c1nc(-c2cccs2)cc(C(F)(F)F)n1)Nc1cc(Br)ccc1O`, 5.62 µM (active). Still for that read-out and setting: with `Nc1ncnc2c1ncn2[C@@H]1O[C@H](CNCc2ccc(-c3cc(C(F)(F)F)ccc3Cl)o2)[C@@H](O)[C@H]1O` the entry was “inactive”; with `[O-]/[N+](=C\c1ccccc1)c1ccc(Br)cc1`, “inactive”. For the compound `Cc1ccc(C=Nc2ccc(N(C)C)cc2)o1`, the Potency in assay [1] was 20 µM (active). Still for that read-out and setting: to `CCCc1nnc(NC(=O)c2nc(S(=O)(=O)Cc3cccc(C)c3)ncc2Cl)s1` belongs “inactive”; to `CCOc1cc(/C=C\c2[nH]c(=O)[nH]c(=O)c2[N+](=O)[O-])ccc1OC(C)CC` (stereo not drawn), “inactive”.

For the compound `CCCOc1ccc(/C=C2/C(=O)ON=C2C)cc1OCC`, the Potency in assay [1] is 15.8 µM (active). Still for that read-out and setting: with `O=C(/C=C/c1ccc(Cl)cc1)c1ccc([N+](=O)[O-])o1` the figure was 2.82 µM (active); with `CCCNC(=O)c1nnsc1S(=O)c1ccc(Cl)cc1` (stereo not drawn), 3.16 µM (active); with `O=C(Nc1cc(S(=O)(=O)N2CCOCC2)ccc1N1CCCC1)c1ccc(Cl)cc1`, 20 µM (active).

Take `O=C1Nc2ccc(Br)cc2C1=Nc1cccnc1`: in assay [1], the Potency result was “inactive”. The same measure, in the same setting: with `CC(C)(C)c1nnc(NS(=O)(=O)c2ccc([N+](=O)[O-])cc2)s1` the figure was 25.1 µM (active). On the same count and under the same terms, with `O=C(/C=C/c1cccc([N+](=O)[O-])c1)c1ccc2c(c1)OCCO2` the figure was 14.1 µM (active). As for `CCCC/C=C/C(NC(=O)CCc1ccccc1)c1ccccc1` (stereo not drawn), the outcome in assay [2] was inactive. On to `O=C(/C=C/c1ccnc2ccccc12)c1cccs1`, for which, in assay [1], the Potency was 28.2 µM (active). On the same count and under the same terms, to `CC(=O)Nc1cccc(C(=O)/C=C/c2ccc(Br)cc2)c1` belongs 5.62 µM (active). The same measure, in the same setting: with `CCOC(=O)c1c(C)oc2c1c1c(c3ccccc32)OCN(Cc2cccnc2)C1` the figure was 20 µM (active). Consider `COc1ccc(OC)c(-c2c3cc(O)c(=O)cc-3oc3cc(O)c(O)cc23)c1`, for which the Potency in assay [1] is 8.91 µM (active); in assay [3], 32.6 µM (active). As to `C[C@@H](C(=O)N[C@@H](CO)Cc1ccccc1)[C@@H]1C[C@@]1(C)[C@@H](NC(=O)OCc1ccccc1)c1ccccc1`, in assay [2], the result was inactive. Still for that read-out and setting: with `CCCC/C=C/C(NC(=O)OCc1ccccc1Cl)c1ccccc1` (stereo not drawn) the entry was “inactive”. Still for that read-out and setting: with `COC(=O)[C@@]1(Cc2ccc(OC)cc2)[C@H]2c3cc(C(=O)N(C)C)n(Cc4ccccc4)c3C[C@H]2CN1C(=O)c1ccccc1` the entry was “inactive”.

With `COC(=O)[C@@]1(Cc2ccc(F)cc2)[C@H]2c3cc(C(=O)N4CCCC4)n(Cc4cc(F)cc5c4OCOC5)c3C[C@H]2CN1C(=O)c1ccccc1`, the call in assay [2] was inactive.

Turning to `C[C@@H](C(=O)Nc1ccc2ccccc2c1)[C@H]1C[C@]1(C)[C@H](NC(=O)c1ccccc1)c1ccccc1`, the outcome in assay [2] was inactive. On the same count and under the same terms, with `COC(=O)[C@@]1(Cc2ccc(OC)cc2)[C@H]2c3cc(C(=O)N4CCCC4)n(Cc4ccc(C)o4)c3C[C@H]2CN1C(=O)c1ccccc1` the entry was “inactive”. Same read-out and setting: with `COC(=O)[C@@]1(Cc2ccc(OC)cc2)[C@H]2c3cc(C(=O)N(C)C)n(C)c3C[C@H]2CN1C(=O)c1ccccc1` the entry was “inactive”; with `COC(=O)[C@@]1(Cc2ccc(OC)cc2)[C@H]2c3cc(C(=O)N4CCCC4)n(Cc4ccc(S(C)(=O)=O)cc4)c3C[C@H]2CN1C(=O)c1ccccc1`, “inactive”; with `COC(=O)[C@@]1(Cc2ccccc2)[C@H]2c3cc(C(=O)N(C)C)n(CCO)c3C[C@H]2CN1C(=O)c1ccccc1`, “inactive”.
